Results on 8 compounds are retold here after PubChem BioAssay (Tox21).

Several values for one entry are separate records, joined by “and”; a condition that tells them apart may be missing. Identical values can stand only once. A number with no mark means an inactive call. Records with an inconclusive call do not appear. Activity calls are given as the source filed them. Unless noted, calls follow the shape of the dose curve; as a rule, active = well fitted curve in the direction sought with a large enough effect in the repeat runs; inconclusive = weak or mixed curves; inactive = no such curve, though single readings can be large; an effect the other way counts as inactive or inconclusive.

Test [1] deals with Thyrotropin receptor (Homo sapiens) (UniProt P16473). Nature of the test: qHTS assay to identify small molecule agonists of the thyroid stimulating hormone receptor (TSHR) signaling pathway (AID 1224843; calls by dose curve; also: nearly all actives have a fitted effect of over 45% in size). An outline of the steps:
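HEK293 cells stably bearing the thyrotropin receptor were plated at 800 cells/well and challenged with compound (30 min, RT). Accumulated cAMP was quantified via cAMP-d2 competing for cryptate-tagged antibody.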
(In general: Quantitative high-throughput screening tests each substance at several concentrations.)

Test [2] in a line: qHTS assay to identify small molecule agonists of the hypoxia (HIF-1) signaling pathway - cell viability counter screen (AID 1224844; calls by dose curve; also: nearly all actives have a fitted effect of over 50% in size). The gist of the method:
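HRE-bla ME-180 cells, 2,000/well in 0.5% dialyzed FBS medium, treated 17 h at 37C with compounds. Viability read in the same wells as the bla reporter, by CellTiter-Glo luminescence after 30 min at room temperature.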

Test [3] can be described thus: qHTS assay to identify small molecule agonists of H2AX (AID 1224845; active = well fitted activation curve with a large enough effect in the signal ratio in the repeat runs, not every such curve was filed as active; the % refers to the signal ratio). The gist of the method: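 Phospho-H2AX Ser139 measured by HTRF (ex 320 nm; em 665 and 620 nm) after 24 hr antibody incubation. Compounds, 15 concentrations, 0.76% DMSO, were applied to CHO-K1 cells for 3hr at 37C before lysis.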
Test [4] is described as follows: qHTS assay to identify small molecule agonists of the hypoxia (HIF-1) signaling pathway (AID 1224846; active = well fitted activation curve with a large enough effect in the signal ratio in the repeat runs, not every such curve was filed as active; the % refers to the signal ratio). An outline of the steps:
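HRE-bla ME-180 beta-lactamase reporter cells in medium with 0.5% dialyzed FBS, pre-incubated 5 h then exposed to compounds 17 h at 37C, 5% CO2; reporter induction read with CCF4-AM FRET substrate.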

A short description of test [5]: qHTS assay to identify small molecule agonists of H2AX - cell viability counter screen (AID 1224847; calls by dose curve;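 also: wild-type CHO-K1 cells; top concentration of the series differs between compounds; nearly all actives have a fitted effect of over 30% in size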). An outline of the steps: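 For this counter screen, overnight-attached CHO-K1 cells received test compounds (15 concentrations, 0.76% DMSO final); 3 hr later at 37C, CellTiter-Glo reagent was added and luminescence recorded after 30 min at room temperature.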
Test [6] is described as follows: qHTS assay to identify small molecule agonists of the estrogen related receptor (ERR) signaling pathway from Tox21 library (AID 1224849; calls by dose curve; also: nearly all actives have a fitted effect of over 15% in size). An outline of the steps: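 ERR reporter cells (NTP line) pre-incubated 6 hours at 37 C, then exposed to compounds for 18 hours at 37 C. ONE-Glo luciferase luminescence was read after 30 minutes at room temperature.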
Test [7] is described as follows: qHTS RealTime-Glo MT Cell Viability Assay in HepG2 cells - 24 hour (AID 1224867). Also: nearly all actives have a fitted effect of over 50% in size. An outline of the steps: (§1)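 Cells + NanoLuc/prosubstrate dispensed (600 cells/well) → 5 h at 37 C/5% CO2 → compounds in DMSO transferred → 40 h incubation at 37 C, luminescence read at 0, 8, 16, 24, 32, 40 h.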
A short description of test [8]: A CellTox Green Cytotoxicity Assay to monitor cytotoxicity in HEK293 cells - 0 hour (AID 1224869). Also: nearly all actives have a fitted effect of over 50% in size. An outline of the steps:
(§2)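 HEK293 cells, 600/well, were preincubated 5 hours and then exposed to compounds at 37 C for up to 40 hours. A cell-impermeant cyanine dye staining dead-cell DNA was read by fluorescence at 0, 8, 16, 24, 32 and 40 h time points.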

Test [9] is described as follows: qHTS RealTime-Glo MT Cell Viability Assay in HepG2 cells - 40 hour (AID 1224870). Also: nearly all actives have a fitted effect of over 50% in size. The gist of the method:
(§3)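 Real-time viability: cells seeded at 600 per well together with NanoLuc and cell-permeant prosubstrate, compounds added after 5 h incubation. Luminescence tracked at 0, 8, 16, 24, 32 and 40 h of exposure.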

Test [10] is described as follows: A CellTox Green Cytotoxicity Assay to monitor cytotoxicity in HEK293 cells - 40 hour (AID 1224871). Also: nearly all actives have a fitted effect of over 45% in size. Also: potency is read from the fitted curve at half-maximal effect. An outline of the steps: as §2
A short description of test [11]: qHTS RealTime-Glo MT Cell Viability Assay in HEK293 cells - 16 hour (AID 1224872). The gist of the method:
(§4)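 Tox21 10K qHTS, HEK293, 600 cells/well, RealTime-Glo reagent co-dispensed with cells; 5 h preincubation, compound by pintool, 37 C, luminescence at 0–40 h.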

Test [12] is described as follows: qHTS RealTime-Glo MT Cell Viability Assay in HepG2 cells - 8 hour (AID 1224873). Also: nearly all actives have a fitted effect of over 55% in size. An outline of the steps: as §3
Test [13] in a line: A CellTox Green Cytotoxicity Assay to monitor cytotoxicity in HEK293 cells - 24 hour (AID 1224875). Also: series mostly up to about 77 µM; nearly all actives have a fitted effect of over 45% in size. The gist of the method:
as §2

Test [14] can be described thus: A CellTox Green Cytotoxicity Assay to monitor cytotoxicity in HepG2 cells - 16 hour (AID 1224876). Also: nearly all actives have a fitted effect of over 45% in size. The gist of the method: (§5)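 HepG2 cells, 600/well, preincubated 5 h with CellTox Green dye, then exposed to Tox21 compounds in DMSO at 37 C for up to 40 h. Dead-cell DNA fluorescence read at the indicated time point.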
Test [15] can be described thus: qHTS RealTime-Glo MT Cell Viability Assay in HepG2 cells - 32 hour (AID 1224877). Also: nearly all actives have a fitted effect of over 55% in size. The gist of the method:
as §1

The nature of test [16]: A CellTox Green Cytotoxicity Assay to monitor cytotoxicity in HepG2 cells - 24 hour (AID 1224878). Also: nearly all actives have a fitted effect of over 45% in size. The gist of the method: as §5
Test [17] in a line: A CellTox Green Cytotoxicity Assay to monitor cytotoxicity in HepG2 cells - 40 hour (AID 1224879). Also: nearly all actives have a fitted effect of over 40% in size. The gist of the method: as §5
Test [18] in a line: qHTS RealTime-Glo MT Cell Viability Assay in HEK293 cells - 0 hour (AID 1224880). An outline of the steps: (§6)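 600 cells/well were plated with the nonlytic NanoLuc/prosubstrate reagent, pre-incubated 5 h, then given 23 nL of compound in DMSO. Incubation at 37 C for 40 h, with luminescence from viable-cell-reduced substrate read repeatedly from 0 h.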
Test [19] can be described thus: qHTS RealTime-Glo MT Cell Viability Assay in HEK293 cells - 32 hour (AID 1224868). The gist of the method: as §4
Test [20] in a line: qHTS RealTime-Glo MT Cell Viability Assay in HEK293 cells - 40 hour (AID 1224874). Also: nearly all actives have a fitted effect of over 50% in size. To be noted: RealTime-Glo luminescence; max response: active compounds read low. The gist of the method:
as §6
% is scaled to controls: 0 for no effect and ±100 for the full control effect.

Chain of Thyrotropin receptor (Homo sapiens) (P16473 whole entry, looked up): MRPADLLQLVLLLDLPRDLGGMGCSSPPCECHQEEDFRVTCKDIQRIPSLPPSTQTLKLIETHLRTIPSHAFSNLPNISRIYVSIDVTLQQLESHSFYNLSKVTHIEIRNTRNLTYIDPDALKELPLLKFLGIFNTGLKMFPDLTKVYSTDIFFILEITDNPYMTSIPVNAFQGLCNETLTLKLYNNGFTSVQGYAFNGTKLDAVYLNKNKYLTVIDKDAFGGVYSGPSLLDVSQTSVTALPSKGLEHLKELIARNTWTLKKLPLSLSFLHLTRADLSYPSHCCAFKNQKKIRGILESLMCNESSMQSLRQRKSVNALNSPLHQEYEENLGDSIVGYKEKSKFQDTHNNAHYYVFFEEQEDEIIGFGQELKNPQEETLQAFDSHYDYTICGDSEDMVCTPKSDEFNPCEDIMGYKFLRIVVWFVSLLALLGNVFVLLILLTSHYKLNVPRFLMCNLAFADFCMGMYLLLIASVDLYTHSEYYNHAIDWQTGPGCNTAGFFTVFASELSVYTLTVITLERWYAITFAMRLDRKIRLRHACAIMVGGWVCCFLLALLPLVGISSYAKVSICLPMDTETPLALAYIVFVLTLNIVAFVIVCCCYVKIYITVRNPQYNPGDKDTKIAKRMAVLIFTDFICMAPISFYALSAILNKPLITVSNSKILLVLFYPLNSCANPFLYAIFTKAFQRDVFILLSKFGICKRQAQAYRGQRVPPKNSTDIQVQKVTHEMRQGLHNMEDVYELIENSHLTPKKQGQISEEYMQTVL

Consider `O=C(O)c1cc2ccccc2cc1O`, for which the outcome in test [1], in test [2], in [3], in test [4], in test [5] and in [6] was inactive. Also, the call in [8], in [9], in [14], in test [15] and in test [18] was inactive. Besides, the Potency result in [7], in [10], in test [11], in [12], in test [13] and in test [16] was “inactive” each time. Also, in test [17], the Potency result is “inactive”.
With `CCOCCOCCOCCO`, the result in test [1], in test [2], in test [3], in [4], in test [5] and in [8] was inactive. In addition, the result in test [9], in [14], in [15] and in test [18] was inactive. In addition, the Potency entry in test [7], in test [19], in test [10], in test [11], in test [12] and in test [13] was “inactive” each time. Also, the Potency entry in test [16] and in [17] was “inactive” throughout.
With `c1ccc(Oc2ccccc2)cc1`, the outcome in [1], in [2], in [3], in test [4], in test [5] and in test [9] was inactive. Moreover, the compound was called inactive in test [14], in [15] and in test [18]. Further, the Potency entry in test [7], in test [11], in test [12], in [13], in test [16] and in [17] was “inactive” each time. The Potency in [10] is 50.5 µM (active).
`COc1ccc(CCC(C)=O)cc1`: the call in test [1], in test [2], in test [3], in test [4], in [5] and in [8] was inactive. Besides, the compound was classed as inactive in test [9], in [14], in test [15] and in [18]. The Potency result in [7], in test [19], in test [10], in test [11], in test [12] and in test [13] was “inactive” each time. Further, the Potency entry in test [16] and in [17] was “inactive” throughout.
For `CCNc1cccc(C)c1`, the outcome in test [1], in test [3], in test [4], in test [5], in test [6] and in test [9] was inactive. Moreover, the compound was called inactive in [14], in test [15] and in [18]. The Potency entry in test [7], in [19], in test [10], in [11], in test [12] and in test [13] was “inactive” each time. In addition, the Potency result in test [16] and in test [17] was “inactive” each time.
As for `NCCN1CCNCC1`, the compound was called inactive in test [1], in [2], in test [3], in test [4], in test [5] and in test [9]. For the same compound, the outcome in [14], in test [15] and in test [18] was inactive. Also, the Potency result in test [7], in test [19], in test [10], in test [11], in test [12] and in [13] was “inactive” throughout. Further, the Potency result in [16] and in test [17] was “inactive” throughout. Further, the max response in [20] was 1.25% and -21.7%.
As for `CCCOC(=O)c1ccccc1`, the compound was classed as inactive in test [1], in test [2], in [3], in [4], in test [5] and in test [6]. In addition, the outcome in test [9], in [14], in test [15] and in test [18] was inactive. In addition, the Potency entry in [7], in test [10], in test [11], in test [12], in test [13] and in test [16] was “inactive” throughout. Also, the Potency result in test [17] is “inactive”. Further, the max response in [20] was 4.73% and -2.32%.
For `C=C(C)C(=O)OCC(C)C`, the compound was classed as inactive in test [1], in test [2], in test [3], in test [4], in test [5] and in test [8]. Also, the compound was called inactive in test [9], in [14], in test [15] and in [18]. The Potency result in [7], in [10], in test [11], in test [12], in test [13] and in test [16] was “inactive” in each case. Also, the Potency result in test [17] is “inactive”. In test [20], the max response is 0.908% and 6.86%.
